The source made the active and inactive calls. How the source made its calls: active means hit-call score of the fitted dose curve at least 0.9, where 1 is the maximum; inactive means score below 0.9.
Assays:
Conditions in all cases: mRNA level, 48 h; actives raise or lower the signal
CYP2C9 (gene 1559) = test: LTEA_HepaRG_CYP2C9: Life Technologies and Expression Analysis (LTEA) Assay for CYP2C9 using HepaRG (AID 2283484)
Outline: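 Differentiated human HepaRG cells in serum-free induction medium were exposed 48 h to chemicals in 8-point half-log series from 100 uM (0.5% DMSO), in duplicate. CYP2C9 mRNA was measured by qRT-PCR, normalized to ACTB/GAPDH/POLR2A, with bidirectional fitting versus DMSO.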

CYP2E1 (gene 1571) = test: LTEA_HepaRG_CYP2E1: Life Technologies and Expression Analysis (LTEA) Assay for CYP2E1 using HepaRG (AID 2283485)
Outline: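 HepaRG cells in serum-free induction medium exposed 48 h to test chemicals, 8 half-log concentrations up to 100 uM in 0.5% DMSO, duplicate. CYP2E1 mRNA by qRT-PCR, normalized to ACTB, GAPDH, POLR2A; bidirectional fit versus DMSO.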

CYP4A11 (gene 1579) = test: LTEA_HepaRG_CYP4A11: Life Technologies and Expression Analysis (LTEA) Assay for CYP4A11 using HepaRG (AID 2283486)
Outline: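 CYP4A11 transcript levels were quantified by TaqMan qRT-PCR after HepaRG human liver cells were treated for 48 hours with test chemicals (top 100 uM, half-log dilutions, 0.5% DMSO). Gain or loss of signal was fitted relative to DMSO.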

[1] = read-out: Cytochrome P450 3A4 (Homo sapiens) (UniProt P08684); test: LTEA_HepaRG_CYP3A4: Life Technologies and Expression Analysis (LTEA) Assay for CYP3A4 using HepaRG (AID 2283487)
Outline: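 CYP3A4 transcript measured by TaqMan qRT-PCR and normalized to three housekeeping genes after 48 h chemical exposure of human HepaRG cells. Top concentration 100 uM, half-log steps, 0.5% DMSO vehicle; gain or loss fitted against DMSO baseline.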

[2] = read-out: DNA damage-inducible transcript 3 (DDIT3), DDIT3 (gene 1649); test: LTEA_HepaRG_DDIT3: Life Technologies and Expression Analysis (LTEA) Assay for DNA damage-inducible transcript 3 (DDIT3) using HepaRG (AID 2283488)
Outline: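 Differentiated human HepaRG cells in serum-free induction medium were exposed in duplicate for 48 h to 8 concentrations (top 100 uM, half-log steps, 0.5% DMSO). DDIT3 mRNA measured by TaqMan qRT-PCR, normalized to ACTB/GAPDH/POLR2A; bidirectional fit versus DMSO.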

[3] = read-out: Early growth response protein 1 (EGR1) transcription factor, EGR1 (gene 1958); test: LTEA_HepaRG_EGR1: Life Technologies and Expression Analysis (LTEA) Assay for Early growth response protein 1 (EGR1) transcription factor using HepaRG (AID 2283490)
Outline: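 Differentiated HepaRG cells in serum-free induction medium exposed 48 hours, duplicate, to 8 half-log concentrations up to 100 uM in 0.5% DMSO. EGR1 mRNA measured by TaqMan qRT-PCR, normalized to ACTB, GAPDH, POLR2A; bidirectional fit versus DMSO.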

[4] = read-out: Ezrin (EZR), EZR (gene 7430); test: LTEA_HepaRG_EZR: Life Technologies and Expression Analysis (LTEA) Assay for Ezrin (EZR) using HepaRG (AID 2283491)
Outline: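 HepaRG, 48 h chemical exposure, 8-pt half-log series from 100 uM, 0.5% DMSO vehicle, duplicates. Read-out: EZR mRNA by TaqMan qRT-PCR (Fluidigm array), housekeeping-normalized; bidirectional curve fit vs DMSO baseline.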

[5] = read-out: Cytochrome P450 3A7 (Homo sapiens) (UniProt P24462); test: LTEA_HepaRG_CYP3A7: Life Technologies and Expression Analysis (LTEA) Assay for CYP3A7 using HepaRG (AID 2283492)
Outline: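 CYP3A7 transcript levels were read by TaqMan qRT-PCR on Fluidigm arrays after 48 h chemical exposure of human HepaRG cells, with housekeeping-gene normalisation. Eight half-log concentrations up to 100 uM in 0.5% DMSO were tested in duplicate.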

CYP3A5 (gene 1577) = test: LTEA_HepaRG_CYP3A5: Life Technologies and Expression Analysis (LTEA) Assay for CYP3A5 using HepaRG (AID 2283493)
Outline: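 Differentiated HepaRG cells in serum-free induction medium were dosed 48 h with test chemicals (8-point half-log series, top 100 uM, 0.5% DMSO, duplicate). CYP3A5 mRNA measured by qRT-PCR, normalized to ACTB, GAPDH, POLR2A; bidirectional fit versus DMSO.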

[6] = read-out: Fatty Acid-Binding Protein 1 (FABP1), FABP1 (gene 2168); test: LTEA_HepaRG_FABP1: Life Technologies and Expression Analysis (LTEA) Assay for Fatty Acid-Binding Protein 1 (FABP1) using HepaRG (AID 2283494)
Outline: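 Differentiated human HepaRG cells exposed 48 h in serum-free induction medium to eight half-log concentrations up to 100 uM (0.5% DMSO), duplicate. FABP1 mRNA by qRT-PCR, normalised to ACTB, GAPDH, POLR2A; bidirectional fitting against DMSO.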

[7] = read-out: Cytochrome P450 4A22 (Homo sapiens) (UniProt Q5TCH4); test: LTEA_HepaRG_CYP4A22: Life Technologies and Expression Analysis (LTEA) Assay for Cytochrome P450 4A22 (CYP4A22) using HepaRG (AID 2283495)
Outline: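 HepaRG, 48 h post-plating -> serum-free induction medium; dosed 48 h, duplicate, 8 conc. (100 uM top, half-log), 0.5% DMSO. Readout: CYP4A22 mRNA by qRT-PCR, ACTB/GAPDH/POLR2A normalization; gain/loss fit relative to DMSO.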

[8] = read-out: Cytochrome P450 7A1 (Homo sapiens) (UniProt P22680); test: LTEA_HepaRG_CYP7A1: Life Technologies and Expression Analysis (LTEA) Assay for Cytochrome P450 7A1 (CYP7A1) using HepaRG (AID 2283496)
Outline: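 Gene expression endpoint in human HepaRG liver cells treated for 48 h with test chemicals (up to 100 uM, 0.5% DMSO). Values come from bidirectional concentration-response fitting versus DMSO.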

[9] = read-out: Glutathione S-Transferase (GSTA2), GSTA2 (gene 2939); test: LTEA_HepaRG_GSTA2: Life Technologies and Expression Analysis (LTEA) Assay for Glutathione S-Transferase (GSTA2) using HepaRG (AID 2283497)
Outline: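 Differentiated human HepaRG cells were exposed in duplicate for 48 h in serum-free induction medium, 8 points from 100 uM top in half-log steps, 0.5% DMSO. GSTA2 mRNA was measured by TaqMan qRT-PCR, normalized to ACTB, GAPDH and POLR2A; bidirectional fit versus DMSO.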

[10] = read-out: Glutamate-cysteine ligase catalytic (GCLC), GCLC (gene 2729); test: LTEA_HepaRG_GCLC: Life Technologies and Expression Analysis (LTEA) Assay for Glutamate-cysteine ligase catalytic (GCLC) using HepaRG (AID 2283498)
Outline: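 Differentiated HepaRG cells exposed 48 h in serum-free induction medium, eight-point half-log series topping at 100 uM in 0.5% DMSO, duplicates. GCLC mRNA by qRT-PCR normalized to ACTB, GAPDH and POLR2A, fitted bidirectionally versus DMSO.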

[11] = read-out: growth arrest and DNA damage 45 (GADD45G), GADD45G (gene 10912); test: LTEA_HepaRG_GADD45G: Life Technologies and Expression Analysis (LTEA) Assay for growth arrest and DNA damage 45 (GADD45G) using HepaRG (AID 2283499)
Outline: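 HepaRG, 48 h exposure, top 100 uM, half-log 8-point series, 0.5% DMSO vehicle, duplicates. Readout: GADD45G transcript by qRT-PCR (Fluidigm array), housekeeping-normalised (ACTB/GAPDH/POLR2A). Bidirectional curve fit vs DMSO baseline.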

[12] = read-out: Glutamate-cysteine ligase regulatory (GCLM), GCLM (gene 2730); test: LTEA_HepaRG_GCLM: Life Technologies and Expression Analysis (LTEA) Assay for Glutamate-cysteine ligase regulatory (GCLM) using HepaRG (AID 2283500)
Outline: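 Differentiated human HepaRG cells exposed 48 h in serum-free induction medium to 8-point half-log concentrations (top 100 uM, 0.5% DMSO), in duplicate. GCLM mRNA quantified by qRT-PCR, normalized to ACTB, GAPDH, POLR2A; bidirectional fitting versus DMSO.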

[13] = read-out: Glutathione S-transferase M3 (GSTM3), GSTM3 (gene 2947); test: LTEA_HepaRG_GSTM3: Life Technologies and Expression Analysis (LTEA) Assay for Glutathione S-transferase M3 (GSTM3) using HepaRG (AID 2283501)
Outline: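 qRT-PCR read-out of GSTM3 transcript, normalized to three housekeeping genes, from human HepaRG cells after 48 h chemical exposure. Eight-point half-log series, top 100 uM, 0.5% DMSO vehicle; gain or loss fitted relative to DMSO baseline.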

[14] = read-out: Heat shock 70 kDa protein 1 (HSPA1A), gene 3303; test: LTEA_HepaRG_HSPA1A: Life Technologies and Expression Analysis (LTEA) Assay for Heat shock 70 kDa protein 1 (HSPA1A) using HepaRG (AID 2283502)
Outline: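 Differentiated human HepaRG cells in serum-free induction medium were exposed in duplicate for 48 h to eight concentrations (top 100 uM, half-log steps, 0.5% DMSO). HSPA1A mRNA was quantified by qRT-PCR, normalized to ACTB, GAPDH and POLR2A, and fitted bidirectionally against DMSO.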

[15] = read-out: Hypoxia-inducible factor 1-alpha (Homo sapiens) (UniProt Q16665); test: LTEA_HepaRG_HIF1A: Life Technologies and Expression Analysis (LTEA) Assay for Hypoxia-inducible factor 1 (HIF1A) Trancription factor using HepaRG (AID 2283503)
Outline: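 HepaRG, 48 h exposure, 8-pt half-log series from 100 uM, 0.5% DMSO vehicle, duplicates. Readout: HIF1A transcript by qRT-PCR (Fluidigm array), housekeeping-normalised. Bidirectional curve fit vs DMSO baseline.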

Measured: AC50

Hypoxia-inducible factor 1-alpha (Homo sapiens), sequence (Q16665 whole entry, looked up): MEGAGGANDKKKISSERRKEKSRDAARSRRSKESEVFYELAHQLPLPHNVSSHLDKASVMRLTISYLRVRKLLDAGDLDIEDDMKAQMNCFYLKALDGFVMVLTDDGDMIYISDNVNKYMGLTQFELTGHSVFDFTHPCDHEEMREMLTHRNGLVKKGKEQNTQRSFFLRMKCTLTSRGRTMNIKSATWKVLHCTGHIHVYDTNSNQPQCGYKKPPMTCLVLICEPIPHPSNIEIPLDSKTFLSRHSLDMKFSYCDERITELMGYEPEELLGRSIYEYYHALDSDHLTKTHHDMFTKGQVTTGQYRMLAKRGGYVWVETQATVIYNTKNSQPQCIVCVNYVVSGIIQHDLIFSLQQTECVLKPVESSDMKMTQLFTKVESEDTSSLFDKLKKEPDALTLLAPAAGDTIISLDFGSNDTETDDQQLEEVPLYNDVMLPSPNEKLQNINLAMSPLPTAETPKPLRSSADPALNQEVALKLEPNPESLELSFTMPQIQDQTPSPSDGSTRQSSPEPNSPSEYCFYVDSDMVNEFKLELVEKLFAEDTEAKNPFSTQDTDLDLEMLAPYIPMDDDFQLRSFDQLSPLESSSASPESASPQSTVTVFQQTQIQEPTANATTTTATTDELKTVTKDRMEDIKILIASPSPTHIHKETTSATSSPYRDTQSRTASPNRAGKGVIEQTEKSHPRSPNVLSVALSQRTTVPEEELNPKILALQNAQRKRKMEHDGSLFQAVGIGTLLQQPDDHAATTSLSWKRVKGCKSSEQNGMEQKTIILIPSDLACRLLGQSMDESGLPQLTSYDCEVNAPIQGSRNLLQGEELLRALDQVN
Cytochrome P450 3A7 (Homo sapiens), sequence (P24462 whole entry, looked up): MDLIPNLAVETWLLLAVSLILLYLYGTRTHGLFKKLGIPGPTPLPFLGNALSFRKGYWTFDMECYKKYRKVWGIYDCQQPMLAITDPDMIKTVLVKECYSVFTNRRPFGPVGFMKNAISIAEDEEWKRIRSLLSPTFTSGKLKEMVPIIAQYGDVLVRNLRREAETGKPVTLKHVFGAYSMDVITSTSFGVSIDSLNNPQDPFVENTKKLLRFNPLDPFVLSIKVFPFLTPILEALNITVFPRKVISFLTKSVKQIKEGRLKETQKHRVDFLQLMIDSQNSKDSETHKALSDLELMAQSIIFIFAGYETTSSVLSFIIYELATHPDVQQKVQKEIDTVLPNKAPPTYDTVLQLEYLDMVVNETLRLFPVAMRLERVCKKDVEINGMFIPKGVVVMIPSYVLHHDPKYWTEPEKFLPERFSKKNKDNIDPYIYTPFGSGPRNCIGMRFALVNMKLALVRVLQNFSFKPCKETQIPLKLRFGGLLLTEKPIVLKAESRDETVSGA
Cytochrome P450 3A4 (Homo sapiens), sequence (P08684 whole entry, looked up): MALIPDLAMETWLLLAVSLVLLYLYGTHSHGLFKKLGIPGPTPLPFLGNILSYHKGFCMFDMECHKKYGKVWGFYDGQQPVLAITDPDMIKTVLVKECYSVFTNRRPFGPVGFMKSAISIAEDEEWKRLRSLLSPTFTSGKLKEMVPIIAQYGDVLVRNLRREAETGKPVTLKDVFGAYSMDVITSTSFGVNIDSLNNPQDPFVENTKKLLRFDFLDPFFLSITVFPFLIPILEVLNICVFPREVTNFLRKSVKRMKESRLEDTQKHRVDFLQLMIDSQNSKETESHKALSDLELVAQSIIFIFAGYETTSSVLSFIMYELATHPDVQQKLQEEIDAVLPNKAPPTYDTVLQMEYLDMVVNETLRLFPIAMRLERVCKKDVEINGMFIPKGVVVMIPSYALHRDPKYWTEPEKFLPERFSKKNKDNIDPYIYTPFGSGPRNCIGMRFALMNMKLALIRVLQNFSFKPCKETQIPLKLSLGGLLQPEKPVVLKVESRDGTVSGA

CNC(=O)ON=C(SC)C(=O)N(C)C
inactive: all assays above

O=c1ccc(=O)[nH][nH]1
active: CYP2E1 (gene 1571) 16 µM
not listed: [7]
inactive: all other assays above

CNc1cnn(-c2cccc(C(F)(F)F)c2)c(=O)c1Cl
active: CYP2E1 (gene 1571) 41.1 µM | [1] 31.5 µM | [6] 26 µM | [8] 21.4 µM | [10] 28 µM | [12] 30.1 µM
not listed: [7]
inactive: all other assays above

CCOP(=S)(OCC)Oc1cc(C)nc(C(C)C)n1
active: CYP2E1 (gene 1571) 9.92 µM
not listed: [1] | [7]
inactive: all other assays above

CCNc1nc(Cl)nc(NC(C)(C)C#N)n1
active: CYP2E1 (gene 1571) 13.2 µM | CYP4A11 (gene 1579) 39.9 µM | [1] 4.42 µM | [5] 1.77 µM
not listed: [7]
inactive: all other assays above

From PubChem BioAssay (EPA / NIEHS)
